Test [1] in a line: NCI Yeast Anticancer Drug Screen. Data for the rad50 strain (AID 155).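 Further: 0% = growth of vehicle-only cultures of the same strain.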 The settings on record: S. cerevisiae rad50 strain growth inhibition, stronger effect = higher value. Put shortly: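 A DNA repair-deficient yeast mutant serves as the test organism; compound-induced growth inhibition is calculated against vehicle-treated cells.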
The nature of test [2]: NCI Yeast Anticancer Drug Screen. Data for the mec2-1 strain (AID 157). As to conditions: S. cerevisiae mec2-1 strain, stronger effect = higher value. Put shortly:
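Vehicle-treated cultures served as reference for growth inhibition of compound-exposed mec2-1 yeast.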

Test [3] in a line: NCI Yeast Anticancer Drug Screen. Data for the sgs1 mgt1 strain (AID 161).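 Further: 0% = growth of cultures given vehicle only.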 As to conditions: S. cerevisiae sgs1 mgt1 strain, stronger effect = higher value. The procedure, abridged: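 Test agents were incubated with a DNA-repair-mutant yeast strain. Growth was then read and compared against vehicle-treated controls.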
Test [4] can be described thus: NCI Yeast Anticancer Drug Screen. Data for the cln2 rad14 strain (AID 165).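 Further: 0% = growth equal to vehicle treated cultures.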 The settings on record: S. cerevisiae cln2 rad14 strain, stronger effect = higher value. The procedure, abridged:
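Each compound was tested on cln2 rad14 yeast. Inhibition of growth was calculated against vehicle-exposed controls.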

Test [5] in a line: NCI Yeast Anticancer Drug Screen. Data for the bub3 strain (AID 167). The settings on record: S. cerevisiae bub3 mutant strain, stronger effect = higher value. The procedure, abridged:
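Inhibition values come from growth of compound-treated mutant yeast normalised to vehicle-treated controls.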

Test [6] in a line: NCI Yeast Anticancer Drug Screen. Data for the mlh1 rad18 strain (AID 175). As to conditions: S. cerevisiae mlh1 rad18 strain growth inhibition, stronger effect = higher value. Put shortly: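 Vehicle-treated cultures served as the reference for growth inhibition in a yeast strain carrying DNA damage repair alterations exposed to each compound.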
Setting [7] is: at 5.0 µM (retest, dose inferred, filed as 0.5).
[8] abbreviates: at 50.0 µM (retest, dose inferred, filed as 5.0).

Molecules are shown by their SMILES. “And” between values parts separate entries of the source, which are not always exact repeats. Identical values can stand only once. The panel holds about 79,000 compounds, 15% with a hit somewhere; the sample as a whole holds those more often. The source holds several records for some structures; these can differ, active in one and inactive in another. The source made the active and inactive calls. No stated cut-off is given here; in the data, active means growth inhibition above about 70%; inactive means the rest.

For the compound `CC(=O)OCC1OC(n2c(=S)n(-c3ccccc3)c(=O)c3ccccc32)C(OC(C)=O)C(OC(C)=O)C1OC(C)=O` (stereo unspecified), the growth inhibition in test [1] (setting [7]) is 27% (inactive); in test [1] (setting [8]) it was 27% (inactive); in test [1] (at 50.0 µM), 8.65% (inactive) and -2.35% (inactive); in test [2] (setting [7]) it was 14% (inactive); in test [2] (setting [8]) it was 14% (inactive); in test [2] (at 50.0 µM), -27.1% (inactive) and 5.4% (inactive). For the same compound, the growth inhibition in test [3] (setting [7]) is 11% (inactive); in test [3] (setting [8]), 11% (inactive); in test [3] (at 50.0 µM), 6.3% (inactive) and -28.1% (inactive); in test [4] (setting [7]), 17% (inactive); in test [4] (setting [8]), 17% (inactive); in test [4] (at 50.0 µM), 9.15% (inactive) and -3.95% (inactive). The growth inhibition in test [5] (setting [7]) was 6% (inactive); in test [5] (setting [8]) it was 6% (inactive); in test [5] (at 50.0 µM), 58.9% (inactive) and -30.1% (inactive); in test [6] (setting [7]), 7% (inactive); in test [6] (setting [8]) it was 7% (inactive); in test [6] (at 50.0 µM), 12.2% (inactive) and -0.5% (inactive).
Regarding `Cc1cc(N)c(S)cc1C`, the growth inhibition in test [1] (setting [7]) is 6% (inactive) and -2% (inactive); in test [1] (setting [8]) it was 25% (inactive) and 28% (inactive); in test [1] (at 50.0 µM), 65.1% (inactive) and 25.8% (inactive); in test [2] (setting [7]), -8% (inactive) and 0% (inactive); in test [2] (setting [8]), 25% (inactive) and 31% (inactive); in test [2] (at 50.0 µM), 19.9% (inactive) and 24.2% (inactive). Also, the growth inhibition is 1% (inactive) in test [3] (setting [7]); 44% (inactive) and 37% (inactive) in test [3] (setting [8]); 21.3% (inactive) and 50.4% (inactive) in test [3] (at 50.0 µM); -1% (inactive) and -7% (inactive) in test [4] (setting [7]); 2% (inactive) and 7% (inactive) in test [4] (setting [8]); -50% (inactive) and 30.4% (inactive) in test [4] (at 50.0 µM). Also, the growth inhibition in test [5] (setting [7]) was -2% (inactive) and 1% (inactive); in test [5] (setting [8]), 59% (inactive) and 47% (inactive); in test [5] (at 50.0 µM) it was 42.9% (inactive) and 75.5% (active); in test [6] (setting [7]), 2% (inactive) and -2% (inactive); in test [6] (setting [8]), 70% (active) and 40% (inactive); in test [6] (at 50.0 µM), 59.8% (inactive) and 77% (active).
For `c1ccc2c(c1)CC1=C(O2)c2ccccc2OC1`, the growth inhibition is -2% (inactive) in test [1] (setting [7]); 48% (inactive) in test [1] (setting [8]); 37.5% (inactive) in test [1] (at 50.0 µM); 2% (inactive) in test [2] (setting [7]); 78% (active) in test [2] (setting [8]); 39.5% (inactive) in test [2] (at 50.0 µM). Further, the growth inhibition is 5% (inactive) in test [3] (setting [7]); 76% (active) in test [3] (setting [8]); 42.7% (inactive) in test [3] (at 50.0 µM); -3% (inactive) in test [4] (setting [7]); 22% (inactive) in test [4] (setting [8]); 46.1% (inactive) in test [4] (at 50.0 µM). Further, the growth inhibition in test [5] (setting [7]) was 4% (inactive); in test [5] (setting [8]) it was 80% (active); in test [5] (at 50.0 µM) it was 53% (inactive); in test [6] (setting [7]), 6% (inactive); in test [6] (setting [8]) it was 89% (active); in test [6] (at 50.0 µM), 92.1% (active).
Turning to `CC1(C)N(OC2CCCCO2)C(c2ccccc2)C(c2ccccc2)=[N+]1[O-]` (stereo unspecified), the growth inhibition in test [1] (setting [7]) is 18% (inactive); in test [1] (setting [8]), 24% (inactive); in test [1] (at 50.0 µM), 34% (inactive); in test [2] (setting [7]), 12% (inactive); in test [2] (setting [8]), 21% (inactive); in test [2] (at 50.0 µM), 3.05% (inactive). Further, the growth inhibition was 18% (inactive) in test [3] (setting [7]); 18% (inactive) in test [3] (setting [8]); -13.7% (inactive) in test [3] (at 50.0 µM); 17% (inactive) in test [4] (setting [7]); 27% (inactive) in test [4] (setting [8]); 7.4% (inactive) in test [4] (at 50.0 µM). Also, the growth inhibition in test [5] (setting [7]) is 19% (inactive); in test [5] (setting [8]) it was 25% (inactive); in test [5] (at 50.0 µM), -23% (inactive); in test [6] (setting [7]), 21% (inactive); in test [6] (setting [8]), 24% (inactive); in test [6] (at 50.0 µM), -6.55% (inactive).
Take `O=c1[nH]c(SCc2c(Cl)c(Cl)c(Cl)c(Cl)c2Cl)nc(=S)[nH]1`: the growth inhibition in test [1] (setting [7]) was 1% (inactive); in test [1] (setting [8]) it was 76% (active); in test [1] (at 50.0 µM), 54.1% (inactive); in test [2] (setting [7]), 10% (inactive); in test [2] (setting [8]), 44% (inactive); in test [2] (at 50.0 µM), 38.8% (inactive). Also, the growth inhibition in test [3] (setting [7]) is 3% (inactive); in test [3] (setting [8]), 95% (active); in test [3] (at 50.0 µM), 92.8% (active); in test [4] (setting [7]), -36% (inactive); in test [4] (setting [8]) it was 67% (inactive); in test [4] (at 50.0 µM) it was 43.1% (inactive). For the same compound, the growth inhibition in test [5] (setting [7]) is 14% (inactive); in test [5] (setting [8]), 55% (inactive); in test [5] (at 50.0 µM) it was 65.8% (inactive); in test [6] (setting [7]), 2% (inactive); in test [6] (setting [8]), 86% (active); in test [6] (at 50.0 µM), 70.8% (active).
For the compound `OC1CC2CCCC(C1)C2` (stereo unspecified), the growth inhibition is -2% (inactive) in test [1] (setting [7]); 3% (inactive) in test [1] (setting [8]); -17.8% (inactive) in test [1] (at 50.0 µM); 4% (inactive) in test [2] (setting [7]); 1% (inactive) in test [2] (setting [8]); 17.8% (inactive) in test [2] (at 50.0 µM). The growth inhibition in test [3] (setting [7]) is -2% (inactive); in test [3] (setting [8]), 3% (inactive); in test [3] (at 50.0 µM), -12.2% (inactive); in test [4] (setting [7]), -5% (inactive); in test [4] (setting [8]), -3% (inactive); in test [4] (at 50.0 µM), 72.5% (active). In addition, the growth inhibition in test [5] (setting [7]) is 0% (inactive); in test [5] (setting [8]), -10% (inactive); in test [5] (at 50.0 µM), -18.6% (inactive); in test [6] (setting [7]), -1% (inactive); in test [6] (setting [8]) it was -2% (inactive); in test [6] (at 50.0 µM), -1.65% (inactive).
On to `O=C1CCC(c2ccccc2)(C2(c3ccccc3)CCC(=O)O2)O1` (stereo unspecified), for which the growth inhibition was 1% (inactive) in test [1] (setting [7]); 7% (inactive) in test [1] (setting [8]); 17.4% (inactive) and 59.5% (inactive) in test [1] (at 50.0 µM); -4% (inactive) in test [2] (setting [7]); 4% (inactive) in test [2] (setting [8]); 4.8% (inactive) and 50.9% (inactive) in test [2] (at 50.0 µM). Also, the growth inhibition is 3% (inactive) in test [3] (setting [7]); 57% (inactive) in test [3] (setting [8]); 12.4% (inactive) and 70.5% (active) in test [3] (at 50.0 µM); 4% (inactive) in test [4] (setting [7]); 52% (inactive) in test [4] (setting [8]); 4.35% (inactive) and 13.1% (inactive) in test [4] (at 50.0 µM). Moreover, the growth inhibition in test [5] (setting [7]) was 2% (inactive); in test [5] (setting [8]) it was 21% (inactive); in test [5] (at 50.0 µM), 13.8% (inactive) and 10.7% (inactive); in test [6] (setting [7]), 4% (inactive); in test [6] (setting [8]) it was 47% (inactive); in test [6] (at 50.0 µM), -0.2% (inactive) and 63.1% (inactive).
